Experimental findings from the supplement of paper PMC6555819 are described below.

The assay concerns VDR:RXRa (NR concentration 270 nM, RXRa partner concentration 90 nM). As to the kind of experiment: PBM binding z-score (relative to random genomic background probes); higher = stronger binding; sequences stand for … in GC…GCGATTGACAGCGTAGAATGAAGG
As to the method: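 Protein-binding microarray (Agilent 4x180K custom design, double-stranded 60-nt probes: 5' GC cap, 34-nt variable region, 24-nt constant primer region; full probe sequence given). Purified or IVT nuclear receptor:RXRα heterodimers (3:1 NR:RXRα, mostly 270:90 nM) or homodimers were incubated for 1 h in PBS with 2% milk and no ligand, then detected with Alexa488 antibodies. Fluorescence from o1-orientation probes (~5 replicates averaged) was converted to z-scores against 500 random hg19 background probes. Variable regions are seed direct-repeat (DR0–DR5) sites, all their single-nucleotide variants and half-site ablations.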
TCTCGTAGATCAACAGGAGGTTAAGAAAGATCGA: the PBM binding z-score amounted to 0.875.

ACATGTAGGTTATCGGGTCATTCAGTTTGCGCAT returned a PBM binding z-score of 5.39.

ATCGAAAGGACGAGGTGAGTATAGAGAAAGGGAA: the PBM binding z-score is -0.203.

On to CGAACTAGGTAAGAACAGGACAGTGAAGGATGAT, for which the PBM binding z-score was -0.253.

GCTATTAGTTGAAAGGGCAAACGAATGATTCTCG: the PBM binding z-score is 0.622.

As to GGAACGAGGGCAAGTTGCTAGCAGAGTTTGATGG, the PBM binding z-score amounted to 0.604.

For the sequence CAAACTATGTCACAGAGGTCAAAGTCCGTGCGTA, the PBM binding z-score was 6.63.

GCAAATAGGTAATACAAGGTGAAAGTCCGATTGT returned a PBM binding z-score of 0.551.

GGAACGAGGGCAAGTTGATAGCCGAGTTTGATGG registered a PBM binding z-score of 1.04.

Regarding GCTATCAGTTGAAAGGGCAACCGAATGATTCTCG, the PBM binding z-score was determined as 0.34.

On to GCTCCGAGGACAAGGTCAGAGCTTTGTCCGTAGA, for which the PBM binding z-score was 1.43.

For ACTAGCAGCCCAAGGGTCACTCAAGATTAGTCCG, the PBM binding z-score is 2.6.

Sequence ACAGACAGATGAGTGAAGGTAACTCAGCTGGACG yielded a PBM binding z-score of -0.157.

As to TCTGCTAGGTCAACGAAGGTCAGCTAATCTGCTA, the PBM binding z-score is 4.97.

GATACATGGTCAAGGCCAGAGTACGCGTATTGAT returned a PBM binding z-score of -0.256.

CCTATTAGTTGACCATAAGGGCAACTGAAGCTCG returned a PBM binding z-score of 1.08.

CGTCCAAGGTCAGAGAGGTCAGTGAATGCCGAGT: the PBM binding z-score is 7.26.

On to TGTCAAAGTTCAAAGGTAACGGAAGTATCCACAC, for which the PBM binding z-score came to 5.14.

Sequence TCAGATAGGTAAATGCTAGGTGAAAGTCCGATCT yielded a PBM binding z-score of 0.407.

CCTATTAGTTGACTATAAGGGCAACCGAAGCTCG yielded a PBM binding z-score of 0.181.

Sequence TTACCAAGGAGAAGGTCGTTGATCCCTCTGTAGA registered a PBM binding z-score of 0.838.

On to CCGACTGGGGCAGAAAGGTTACCATTCCATCCGG, for which the PBM binding z-score amounted to 0.567.

The sequence TTACCAATGTGAAAGGTCGTTGATGCACGCCTTG came in with a PBM binding z-score of 2.08.

On to CGTCCAAGGTCAGAGAGGTCCGTGAATGCCGAGT, for which the PBM binding z-score is 4.73.

Turning to CCTAGCAGGCCAGGGTCACTCAGGCATTTCGCTT, the PBM binding z-score is 2.22.

With GCGGCTAGGTCAACTGATGGTCAGCTAAAGCTCG, the PBM binding z-score stood at 1.28.

Take ACTTACGGGTCATCGAGGTTATAGCACGCGTATA: the PBM binding z-score was 7.51.

AGTCAAAGTTCAGGACGAGGTAAGGTAAAGCACG: the PBM binding z-score was 2.4.

On to CAAACTAGGACACCGGAAGGTCAAAGTCCGCATG, for which the PBM binding z-score was found to be 3.3.

Sequence CGTCCAAGGTCAAAGAGGTCAGTGAATGCCGAGT returned a PBM binding z-score of 7.77.

The sequence ATCTCTAGGTAAAGGTTCAGTGAATCCCGAGGAT gave a PBM binding z-score of 1.09.

As for TTACTAAGGTGAAAGGTCGTTGATGCACGCCTTG, the PBM binding z-score is 3.59.

Turning to ACCGAAAGGTCGAGGTGAGTATAGAGAAAGGGAA, the PBM binding z-score was 2.82.

ATCTCTAGGTAAAAGTTCAGTGATTCCCGAGGAT came in with a PBM binding z-score of 1.05.

Turning to ACTAGTTGGTCAGCTGAGGACACACACAATTCGG, the PBM binding z-score came out at 0.506.

Sequence GATACAGGGGCAGCTAGAGGCCAGAGTATGGAAA displayed a PBM binding z-score of -0.219.

In the case of ATATGTAAGTTAGCTGGGGTCATTCAGACTAGGC, the PBM binding z-score is 5.25.

For the sequence ATGTGTAGGTTATCGGGTCATTCAGTTTGCGCAT, the PBM binding z-score came out at 5.25.

Sequence ACTTGCAGGCCAAGGGTCACTCAAGATTAGTCCG gave a PBM binding z-score of 3.05.

In turn, TCGCCTAGGTCATTCAGGGGCCAGTATAGAAAGC had a PBM binding z-score of 3.06.
